The text below walks through data of PubChem BioAssay AID1851 (National Center for Advancing Translational Sciences (NCATS), 2009).

Screen size: about 16,000 compounds; about 4,000 (25%) were called active. Inconclusive results (about 26%) are left out. A selection follows. Values without a mark were called inactive. Calls come from the whole dose curve; as a rule, active = well fitted curve in the direction sought with a large enough effect; inconclusive = small, poorly fitted or top-dose-only effect, or effect the other way; inactive = no such curve, though single readings can be large or run the other way.
% is set by controls: 0 for no effect and ±100 for the full control effect.

Sequence of Cytochrome P450 2C9 (Homo sapiens) (P11712 whole entry, looked up): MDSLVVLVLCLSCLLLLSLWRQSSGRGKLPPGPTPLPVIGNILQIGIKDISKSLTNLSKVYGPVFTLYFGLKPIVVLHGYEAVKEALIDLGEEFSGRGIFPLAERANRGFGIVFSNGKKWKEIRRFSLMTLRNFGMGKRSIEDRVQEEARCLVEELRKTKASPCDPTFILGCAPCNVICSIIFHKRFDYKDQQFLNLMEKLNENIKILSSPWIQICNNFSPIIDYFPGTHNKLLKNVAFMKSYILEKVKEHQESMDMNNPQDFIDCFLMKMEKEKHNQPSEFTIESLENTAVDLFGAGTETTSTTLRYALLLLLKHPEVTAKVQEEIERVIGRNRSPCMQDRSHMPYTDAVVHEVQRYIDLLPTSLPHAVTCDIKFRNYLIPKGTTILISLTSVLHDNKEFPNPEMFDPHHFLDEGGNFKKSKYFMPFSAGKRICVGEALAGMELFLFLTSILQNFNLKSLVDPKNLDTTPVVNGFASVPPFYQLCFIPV

The experiment addresses Cytochrome P450 2C9 (Homo sapiens) (UniProt P11712). The experiment is described as follows: Cytochrome panel assay with activity outcomes. The note with it: recombinant CYP, pro-luciferin dealkylation, luminescence, p450-cyp2c9; series mostly up to 57.1 µM; activity, negative = inhibition: at the top concentration.
Regarding `O=C(O)/C=C\[C@H](O)c1ccc(Cl)cc1`, the “activity, negative = inhibition” value was -12.8%.

`COc1ccc(-c2cc(C(F)(F)F)nc(N3CCN(C)CC3)n2)cc1OC`: the “activity, negative = inhibition” value is -22.7%.

Consider `Cn1cccc1C(=O)N1CCC2(CC1)CCN(c1cccc(-c3ccccc3)c1)CC2`, for which the “activity, negative = inhibition” value is 9.6%.

In the case of `CC1(C)OC(=O)C(=CNc2cccc(O)c2)C(=O)O1`, the “activity, negative = inhibition” value was 27.7%.

On to `Cc1ccc(N=Nc2c(N)n(-c3ccccc3)[nH]c2=O)cc1`, for which the AC50 is 7.94 µM (active). Take `N#Cc1cccc(NC(=O)N2CC[C@@]3(CCCN(C(=O)c4ccco4)C3)C2)c1`: the “activity, negative = inhibition” value was -3.61%.

Take `CCCOc1ccc(N2C(=O)CC(S/C(N)=N/N=C(\C)c3cccs3)C2=O)cc1` (stereo unspecified): the concentration at half-maximal activity (AC50) was 4.47 µM (active).

For the compound `CCCCCCCCOC1OC(CO)C(O)C(O)C1NC(C)=O` (stereo unspecified), the “activity, negative = inhibition” value was 11.5%.

Consider `COCCn1c(=O)c(-c2ccc(F)cc2)nc2cncnc21`, for which the “activity, negative = inhibition” value was -8.81%.

For the compound `O=c1c2ccccc2c(-c2ccccc2)nn1-c1ccc(Cl)c(Cl)c1`, the AC50 was 11.2 µM (active).

As for `O=S(=O)(Nc1ccc(Cc2ccncc2)cc1)c1cccs1`, the AC50 is 0.02 µM (active).

For the compound `COc1ccc(CNC(=O)/C=C/c2ccc(OCCCF)cc2)cc1`, the “activity, negative = inhibition” value is -25.4%.

On to `CN(C)CCOC(=O)C1(c2ccccc2)CCOCC1`, for which the “activity, negative = inhibition” value was -19.5%.

Turning to `CN1CCN(c2ccc([N+](=O)[O-])cc2C(=O)N2CCOCC2)CC1`, the “activity, negative = inhibition” value was 14.2%.

Consider `Cc1ccc(OCCNC(=O)c2cc(-n3cnnc3)ccc2Cl)cc1C`, for which the AC50 was 11.2 µM (active).

Take `CCNc1ncc2nc(-c3ccc(Cl)cc3)c(=O)n(Cc3ccc(F)cc3)c2n1`: the “activity, negative = inhibition” value was 16.8%.

Take `O=C1CC(N2CCN(C(c3ccccc3)c3ccccc3)CC2)C(=O)N1Cc1ccc(N2CCCC2=O)cc1` (stereo unspecified): the AC50 was 7.08 µM (active).

Regarding `NC(=NCc1ccccc1)NC(=O)c1nc(Cl)c(N)nc1N`, the AC50 result was “inactive”.

In the case of `Cc1sc(NC(=O)C2CCCCC2C(=O)O)c(C(N)=O)c1C` (stereo unspecified), the “activity, negative = inhibition” value is -26.8%.

On to `CN(C(=O)CC(NC(=O)c1ccccc1)(c1ccccc1)c1ccccc1)c1ccccc1`, for which the AC50 is 15.8 µM (active).

With `CC(C)(CO[C@H]1C[C@H]2CC[C@@]1(C)C2(C)C)[N+](=O)[O-]`, the activity, negative = inhibition is -3.36% [at 11.4 µM].

As for `NC(=O)[C@H]1CC2(CC(c3cccc(NC(=O)c4ccccc4)c3)=NO2)CN1C(=O)[C@H]1CCC(=O)N1` (stereo partly specified), the “activity, negative = inhibition” value is -2.82%.

Take `Cc1cc(C)n(CC(=O)N/N=C/c2ccco2)n1`: the “activity, negative = inhibition” value was 16.2%.

For the compound `CCOC(=O)N1CCN(C(=O)c2cccn3c(=O)c4cc(Cl)ccc4nc23)CC1`, the AC50 is 8.91 µM (active).

Turning to `Cc1cc(C)c(S(=O)(=O)Nc2cccc(C(F)(F)F)c2)c(C)c1`, the “activity, negative = inhibition” value is -21.9%.

`COc1ccccc1CN1CCC2(CC1)CCN(S(=O)(=O)c1ccccc1)CC2`: the “activity, negative = inhibition” value is 8.41%.

As usually defined, the AC50 is the concentration at which the activity in the assay is half-maximal.

`Cc1ccccc1-n1ncc2c(SCC(=O)N3c4ccccc4CC3C)ncnc21` (stereo unspecified): the AC50 is 10 µM (active).

In the case of `O=c1c(-c2nnc(SCc3ccc(Cl)cc3Cl)o2)cccn1Cc1ccccc1`, the AC50 is 11.2 µM (active).

Consider `Cc1cc(N=Cc2c(CO)cnc(C)c2O)c(N=Cc2c(CO)cnc(C)c2O)cc1C.[Zn]`, for which the activity, negative = inhibition is -15.6% [at 11.4 µM].

`Cc1nc2cnc(Oc3cccc(Cl)c3)nc2n(CCc2ccccc2)c1=O`: the “activity, negative = inhibition” value is -19.9%.

On to `NC(=O)CC(c1ccccc1)c1ccco1` (stereo unspecified), for which the “activity, negative = inhibition” value was -10%.

With `C/C(=N\NC(N)=S)c1ccc[nH]1`, the “activity, negative = inhibition” value was -7.98% [at 11.4 µM].

Regarding `Cc1ccc(-c2ccc(/C=N\NC(=O)c3cc4c(ccc5ccccc54)o3)o2)cc1[N+](=O)[O-]`, the “activity, negative = inhibition” value is -28.8%.

With `COc1cc(-c2nnc(SC/C=C/c3ccccc3)n2N)cc(OC)c1OC`, the “activity, negative = inhibition” value was -22.9%.

With `CC(C)CO/N=C1/C[C@@H](O)[C@@H](O)[C@@H]2[C@@H]3C(=O)N(C[C@@H]4CCCO4)C(=O)[C@H]3CC[C@@H]12`, the activity, negative = inhibition was 18.7% [at 11.4 µM].

Consider `O=C(N/N=C/c1ccc([N+](=O)[O-])o1)c1cc(-c2ccncc2)nc2ccccc12`, for which the AC50 is 0.891 µM (active).

For `COC(=O)c1sccc1-c1ccc(C(=O)Nc2cccnc2)o1`, the AC50 is 5.01 µM (active).

On to `Cc1ccc(NC(=O)/C(=C/c2cccc([N+](=O)[O-])c2)NC(=O)C2CCCCC2)c(C)c1`, for which the “activity, negative = inhibition” value was -13.7%.

As for `O=S(=O)(O)CCCc1cccc2ccccc12`, the activity, negative = inhibition was -3.26% [at 11.4 µM].

For `COc1ccc(-c2cc(CNC(C)=O)on2)cc1`, the “activity, negative = inhibition” value is -18.3%.

As for `COC(=O)C/C=C\[C@@H](C)[C@@H](/C=N\O[C@@H](C)CN1CCCc2nc(C)c(C)cc21)OC`, the activity, negative = inhibition is -19.3% [at 11.4 µM].

For the compound `CCOC(=O)C1CCN(C(=O)c2ccccc2NC(C)=O)CC1`, the “activity, negative = inhibition” value was -13.2%.

On to `COC(=O)c1ccc(C(NC(=O)c2ccccc2)[C@]2(C)C[C@H]2C2CCCCC2)cc1` (stereo partly specified), for which the “activity, negative = inhibition” value is -21.3%.

Regarding `Clc1ccccc1-c1nc(NCCN2CCOCC2)c2ccccc2n1`, the activity, negative = inhibition is 24.6% [at 2.29 µM].

Turning to `CN1CCCN([C@@H](c2ccccc2)c2ccc(Cl)cc2)CC1`, the activity, negative = inhibition is 0.463% [at 25.6 µM].

In the case of `CCCCN(CC)S(=O)(=O)c1ccc(C(=O)Nc2nnc(CSC)o2)cc1`, the AC50 was 0.891 µM (active).

As to `CN(Cc1ccccc1)C(=O)CC(c1ccccc1)c1cc(Cl)ccc1O` (stereo unspecified), the AC50 is 4.47 µM (active).

Take `O=C(c1csnn1)N1CCC2(CCCN(c3ccccc3)C2)CC1`: the half-maximal activity concentration (AC50) was 7.94 µM (active).

Consider `c1ccc(CSCCc2ccncc2)cc1`, for which the AC50 was 0.316 µM (active).

As to `C=CC1=C(C(=O)O)N2C(=O)[C@@H](NC(=O)/C(=N\OCC(=O)O)c3csc(N)n3)[C@@H]2SC1`, the activity, negative = inhibition is 6.6% [at 25.6 µM].

Turning to `COc1ccc(NC(=O)CSc2nnc(C3CC3)n2-c2ccccc2)cc1`, the AC50 was 10 µM (active).

For `COc1cccc(Cn2c(=O)c(-c3cccs3)nc3cnc(OC)nc32)c1`, the AC50 is 3.16 µM (active).

On to `Fc1ccc(Cn2c(SCc3ccc(F)c(C(F)(F)F)c3)nnc2C(F)(F)F)cc1`, for which the AC50 was 7.08 µM (active).

Regarding `Cc1ccc(S(=O)(=O)NCc2cccc([N+](=O)[O-])c2)cc1`, the activity, negative = inhibition is 24.1% [at 11.4 µM].

Consider `CC1CCC(=NNC(=O)Cc2ccccc2)CC1` (stereo unspecified), for which the “activity, negative = inhibition” value is -15.6%.

With `O=C(c1ccco1)N1CCN(c2cc(=O)n(C3CCCCC3)c(=O)[nH]2)CC1`, the “activity, negative = inhibition” value was -1.48%.

Consider `Clc1ccccc1-c1ccc2ncnc(NCCN3CCOCC3)c2c1`, for which the activity, negative = inhibition is 24.6% [at 2.29 µM].

For `COC(=O)C/C=C\[C@@H](C)[C@@H](/C=N\OC[C@@H](O)COCc1ccco1)OC`, the activity, negative = inhibition is -26.7% [at 11.4 µM].

For the compound `CC(C)CC(C(=O)NCC1CCCO1)N(C(=O)Cn1nnc(-c2ccc(F)cc2)n1)c1cccc(C(F)(F)F)c1` (stereo unspecified), the AC50 is 7.94 µM (active).

In the case of `CCCCCn1c(=O)c(C(=O)c2ccccc2)nc2ccccc21`, the AC50 is 14.1 µM (active).

Turning to `Nc1ccc(S(=O)(=O)NC(=O)c2ccccc2)cc1`, the activity, negative = inhibition is -4.1% [at 25.6 µM].
